Measurements published in the supplement of paper PMC8975748.
Counter-ions that a name gives are not always drawn.

System: Saccharomyces cerevisiae BY4741 SeMeCo community
Assay: z-score of subpopulation abundance vs DMSO median, subpopulation auxotrophic for HLU; higher = larger share of this subpopulation than in DMSO controls
Conditions: 10 µM; 24 h; SM minimal medium; subpopulation (auxotrophy): HLU
Outline: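 A community of Saccharomyces cerevisiae BY4741 was built from four plasmids that each restored one auxotrophy and encoded a distinct fluorescent protein. Pre-grown overnight to OD600 1.0 and diluted to 0.3, it was dispensed at 70 µl into 384-well plates acoustically predosed with library drugs for a final 10 µM, and grown 24 h in minimal SM medium. Cells were then paraformaldehyde-fixed and imaged by automated confocal microscopy. Thresholds and autofluorescence correction came from single-auxotroph fluorescent strains, and each subpopulation's abundance was scored as a z-score relative to the vehicle-well median.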

Row | SMILES | z-score of subpopulation abundance
1 | CC(C(=O)O)c1ccc(C(=O)c2cccs2)cc1 (stereo unspecified) [Suprofen] | 0.03
2 | COc1cccc2c1C(=O)c1c(O)c3c(c(O)c1C2=O)C[C@@](O)(C(=O)CO)C[C@@H]3O[C@H]1C[C@H](N)[C@H](O[C@@H]2CCCCO2)[C@H](C)O1 [Pirarubicin] | 2.71
3 | N=C(N)NC(=N)N1CCOCC1 [Moroxydine HCl] | 0.08
4 | Nc1c(CC(=O)O)cccc1C(=O)c1ccccc1 [Amfenac Sodium Monohydrate] | 0.63
5 | CN1CCN(c2c(F)cc3c(=O)c(C(=O)O)cn4c3c2OCN4C)CC1 [Marbofloxacin] | -0.27
6 | CN1CCOC(c2ccccc2)c2ccccc2C1 (stereo unspecified) [Nefopam HCl] | -0.39
7 | COc1ccc(C(C)=O)c(O)c1 [Paeonol] | -0.12
8 | Cc1ccc2c(Cl)cc(Cl)c(O)c2n1 [Chlorquinaldol] | 28.9
9 | NC[C@@H]1O[C@H](O[C@H]2[C@@H](O)[C@H](O[C@@H]3[C@@H](O)[C@H](N)C[C@H](N)[C@H]3O[C@H]3O[C@H](CO)[C@@H](O)[C@H](O)[C@H]3N)O[C@@H]2CO)[C@H](N)[C@@H](O)[C@@H]1O [Paromomycin Sulfate] | -0.44
10 | CN(C)CCC=C1c2ccccc2C=Cc2ccccc21 [Cyclobenzaprine HCl] | -0.46
11 | CCNC(=O)[C@@H]1CCCN1C(=O)[C@H](CCCNC(=N)N)NC(=O)[C@H](CC(C)C)NC(=O)[C@@H](CC(C)C)NC(=O)[C@H](Cc1ccc(O)cc1)NC(=O)[C@H](CO)NC(=O)[C@H](Cc1c[nH]c2ccccc12)NC(=O)[C@H](Cc1c[nH]cn1)NC(=O)[C@@H]1CCC(=O)N1 [Leuprolide Acetate] | 0.54
